# Screening data (PubChem BioAssay)
# Sampled rows, rich in hits. Any-hit rate of the full collection: about 3.6%.
# TROY NFkB inh – TROY signaling inhibition; Q293 LMP1-TROYcd NF-kB luciferase reporter, 4 h; inhibition, % at 10 µM; actives 0.98% (n = 360,000);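 active = compounds whose plate-normalised and pattern-corrected inhibition of the luciferase reporter signal at the single screening dose is 50% or more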
# HSF-1 act – increases HSF-1 driven luciferase reporter signal; NIH3T3-HGL HSF-1 luciferase reporter, MG132, 8 h; 100% = twice DMSO control signal; activation, % at 9 µM; actives 1.7% (n = 300,000); AID 504408;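 active = mean replicate activation of at least 50% with a set share of replicates each reaching 50%; inconclusive = only one of those two conditions met; inactive = mean below 50% and too few replicates reaching it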
# HSF1 inhib – HSF1 inhibition | actives 0.77% (n = 300,000) | NIH3T3-HGL HSE-luciferase, MG132-induced, luminescence 8 h; stronger effect = lower value | AID 2098 | activity change, negative = inhibition, % at 7.5 µM (by protocol);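 active = more than half of replicate wells show activity change below -50%, luminescence cut by over half; inconclusive = some wells, but at most half, below -50%; inactive = no replicate well below -50%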;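 also: luciferase reports HSF-1 transcriptional activity via heat shock element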
# TWEAK-Fn14 inh – blocks TWEAK-Fn14 interaction in a reporter cell assay; AID 1159606; actives 2% (n = 360,000); TWEAK-stimulated Fn14 reporter cells, luciferase luminescence, 8 h; inhibition, % at 10 µM; in the data active = inhibition above about 50%
# LMP1 NFkB inh – reduces LMP1-driven NF-kappaB luciferase signal | actives 0.69% (n = 350,000) | inhibition, % at 12.5 µM | AID 504558 | LMP1-induced NF-kappaB luciferase reporter cells, luminescence; in the data active = inhibition above about 41%; inconclusive = no clear call, values can overlap the other calls
# LGR2 antag – inhibitors of bursicon-induced Drosophila LGR2 receptor cAMP signaling. HEK293 LGR2, CRE-luciferase, bursicon-stimulated, 4 h. AID 720647. actives 0.35% (n = 380,000). inhibition, % at 9.99 µM;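 active = drop in luminescence signal, shown as inhibition above about 50% in the replicate tests, limit read from the data, passing the limit was not always enough; inconclusive = probably only some replicates passing the limit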;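 also: agonist challenge used bursicon conditioned medium at about half maximal strength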
# Numbers stand for hits; – = inactive; ? = inconclusive; · = no result shown.
SMILES,TROY NFkB inh,HSF-1 act,HSF1 inhib,TWEAK-Fn14 inh,LMP1 NFkB inh,LGR2 antag
CC(C)CCN(C(=O)CNC(=O)c1cccs1)C(C(=O)NC1CCCCC1)c1cccnc1 (stereo unspecified),–,–,-70,–,–,–
CCCS(=O)(=O)N1CCCC(C(=O)Oc2ccc(Cl)cc2)C1 (stereo unspecified),–,–,–,–,–,–
CCOC(=O)c1sc(NC(=O)CSc2nncs2)c(C(=O)OCC)c1C,–,55.7,–,–,–,·
Clc1ccc(SCc2cn3ccccc3n2)cc1,–,78,–,–,–,–
O=C(NCC(=O)N(c1ccc(F)cc1)C(C(=O)NC1CCCCC1)c1cccnc1)c1ccco1 (stereo unspecified),–,–,–,–,–,–
C/C(CC(=O)Nc1cccc(Cl)c1Cl)=N\NC(=O)c1ccccc1Br,–,–,–,–,–,–
CC(=O)c1ccc(N=Nc2ccc(N)cc2)cc1,–,–,–,69,–,64
CC(C)[C@H](CO)Nc1nc(NCc2ccc(S(N)(=O)=O)cc2)c2ncn(C(C)C)c2n1,–,–,–,–,–,53
COCC(=O)N(C)C[C@@H]1Oc2cc(C#C[C@H](C)O)ccc2S(=O)(=O)N([C@@H](C)CO)C[C@H]1C,·,·,·,·,·,–
Cc1ccc(NC(=O)c2nc(S(=O)(=O)Cc3ccccc3)ncc2Cl)cc1,80,–,-95,67,–,–
COc1ccc(N2C3=[N+](CC2(C)O)c2ccccc2CC3)cc1 (stereo unspecified),–,–,–,–,69,–
O=c1oc2ccccc2cc1-c1cn2cccnc2n1,–,–,–,–,–,·
COc1ccccc1/C=C/C(=O)c1cc(Br)ccc1OC(=O)c1ccco1,–,103,–,–,–,·
O=C(Nc1ccc(N2CCN(C(=O)c3ccccc3)CC2)cc1)c1cc2ccccc2o1,70,·,·,91,–,82
CC(C)C(c1nnnn1C1CCCC1)N1CCc2ccccc21 (stereo unspecified),–,·,·,–,–,·
COc1ccc2c3c([nH]c2c1)[C@H](CO)N(C(=O)NC(C)C)CC31CN(C(=O)NC(C)C)C1,·,·,·,·,·,–
O=c1c(-c2nc3ccccc3s2)cccn1Cc1ccc(Cl)cc1,–,88,–,–,–,·
CS/C(Nc1cc(Cl)ccc1Cl)=C(/C#N)C(=O)c1ccco1,–,54,–,–,–,·
CN(N)c1ccc2c(C(F)(F)F)cc(C(F)(F)F)nc2n1,–,–,–,–,–,–
C[C@@H]1CN([C@H](C)CO)S(=O)(=O)c2ccc(C#CCN(C)C)cc2O[C@H]1CN(C)C,·,·,·,·,·,–
O=C(Oc1ccc(C(=S)N2CCOCC2)cc1Br)c1cc(Cl)ccc1Cl,–,78,–,–,–,·
COc1ccccc1OCc1nc2ccccc2n1C,–,–,–,–,–,–
N/C(=N\OC(=O)COc1ccc(Br)cc1)c1cccnc1,–,56.6,–,–,–,–
O=C(/C=C/c1ccc2c(c1)OCCCO2)c1ccccc1O,55.6,–,–,74.6,–,–
C[n+]1c2n(c3ccccc31)N=C(c1ccccc1)CS2,–,–,–,–,–,–
SMILES,TROY NFkB inh,HSF-1 act,HSF1 inhib,TWEAK-Fn14 inh,LMP1 NFkB inh,LGR2 antag
CN(C)C(=O)c1cccc(-c2ccc([C@H]3[C@@H](C#N)N(C(=O)C4CCCC4)[C@H]3CO)cc2)c1,·,·,·,·,·,–
CNC(=O)C[C@H]1CC[C@H]2[C@H](COc3ccc(NC(=O)c4cccs4)cc3C(=O)N2C)O1,·,·,·,·,·,–
CNC(=O)C[C@@H]1CC[C@@H]2[C@H](COc3ccc(NC(=O)c4ccc(F)cc4)cc3C(=O)N2C)O1,·,·,·,·,·,–
COCC(=O)N1CC[C@@H]2[C@H](CO)Nc3ccc(-c4ccc(C#N)cc4)cc3[C@@H]21,·,·,·,·,·,–
COc1ccc(-c2nc(-c3ccccn3)no2)cc1,83.2,–,-77.8,102.0,81.5,100.0
CCc1ccc(N2C(=O)CN(Cc3ccccc3)C2=S)cc1,–,–,–,–,–,–
N#CCc1c(C#N)c(N)nc(N2CCN(c3ccc(F)cc3)CC2)c1C#N,–,–,–,–,–,·
COc1ccccc1CNC(=O)C[C@@H]1C=C[C@@H](NC(=O)CN(C)C)[C@H](CO)O1,·,·,·,·,·,–
C=C(C)CNC(=S)Nc1nc2c(cc1C(=O)OCC)CCCC2,–,60,–,–,–,–
COc1ccc2c3c([nH]c2c1)[C@H](CO)N(Cc1cccc(F)c1)CC31CCN(C(C)=O)CC1,·,·,·,·,·,–
Oc1c(C(Nc2nc3ccccc3s2)c2ccco2)ccc2cccnc12 (stereo unspecified),–,–,–,57,61,·
Cc1ccc(N/C=C/C(=O)c2ccc(C)cc2)cc1,–,–,–,–,–,·
COc1ccc(S(=O)(=O)Nc2cccc3c2O[C@H](CN(C)S(=O)(=O)c2c(C)noc2C)[C@H](C)CN([C@@H](C)CO)C3=O)cc1,·,·,·,·,·,–
O=C(NCCc1ccccc1F)c1ccc2c(c1)OCCO2,86,–,-75,108,85,102
O=c1cc(Nc2ccc3c(c2)OCCO3)[nH]c(=O)n1C1CCCCC1,–,–,–,–,–,–
CC(=O)Nc1cc(-c2ccc(N3CCN(C)CC3)cc2)cn2c(-c3ccc(F)c(Cl)c3)cnc12,–,·,·,–,·,–
Cc1ccnc(NC(=O)c2ccc(Cl)cc2Cl)n1,·,–,–,·,·,–
CCC(=O)NC(c1cccc([N+](=O)[O-])c1)c1c(OC(C)=O)ccc2ccccc12 (stereo unspecified),–,–,–,–,–,·
CCCCCCn1cc(CN2CC(N3CCN(CCO)CC3)CS2(=O)=O)nn1 (stereo unspecified),–,·,·,108,·,–
CC(=O)/C(N=Nc1cc2c(cc1[N+](=O)[O-])OCCO2)=C(\C)O,–,–,–,–,–,–
CCOc1ccc(C2C3=C(CCCC3=O)Nc3ccc4ncccc4c32)cc1 (stereo unspecified),–,67.8,–,–,–,–
CC(=O)c1c(OCC(=O)O)ccc2c(C)cc(=O)oc12,–,–,–,–,–,–
CCC(=O)N1CC2(C1)[C@H](c1ccccc1)[C@H](CO)N2Cc1cc(F)ccc1F,·,·,·,·,·,–
COc1ccc(C(=O)NCc2ccc(-c3nc4ccccc4s3)cc2)cc1,–,60,–,–,–,·
COCc1cc(C)nc(SCC(=O)Nc2ccccc2N2CCOCC2)c1C#N,–,65,–,–,–,–
SMILES,TROY NFkB inh,HSF-1 act,HSF1 inhib,TWEAK-Fn14 inh,LMP1 NFkB inh,LGR2 antag
COc1ccc(Br)cc1/C=C/C(=O)c1ccc(NC(C)=O)cc1,–,·,·,84,–,95
CC(=O)N(C)C[C@H]1Oc2ncc(C#Cc3cccnc3)cc2C(=O)N([C@H](C)CO)C[C@H]1C,·,·,·,·,·,–
O=C(NCCSc1ccccc1)c1ccccc1Cl,–,–,–,–,–,–
COc1ccc2cc3cc(C(=O)NCCc4ccc(OC)c(OC)c4)oc3nc2c1,–,–,–,66,–,·
CC(NC(=O)COC(=O)/C(=C/c1cccs1)c1cccs1)c1ccccc1 (stereo unspecified),–,–,–,50,–,–
CCN(CC)c1ccc(/C=C/c2nc3ccccc3s2)cc1,·,–,-82,·,·,·
CCC(=O)N1CC(=O)N2[C@H](CO)[C@@H](c3ccc(-c4ccccc4F)cc3)[C@@H]2C1,·,·,·,·,·,–
CCOC(=O)c1c(C)oc2c1c(C=NCC1CCCO1)c(O)c1ccccc12 (stereo unspecified),68.9,–,–,–,–,·
